According to the supplement of paper PMC10037445:
Whole data set: some 2,900 compounds, median “NF-kB SEAP reporter activity, fold change vs agonist alone” near 0.99, cut for the highest 2% near 2.6. This excerpt belongs to a sample that is enriched for the highest values.

Columns and labels:
[1] = system: RAW-Dual; assay: NF-kB SEAP reporter activity, fold change vs agonist alone; higher = enhanced NF-kB activity; conditions: library stock concentration (final ~1000-fold dilution): 10 mM, cytotoxicity flag (confluency mask): not cytotoxic
Summary of the method: (§1)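 Library stock was pin-tooled at 50 nL into 384-well plates of RAW-Dual macrophages (50,000 cells/well, DMEM), followed 1 h later by a PRR agonist, and the cells were kept at 37 °C, 5% CO2. Supernatant collected after 20 hours was read for IRF by QuantiLuc luminescence and for NF-κB by QuantiBlue absorbance at 620 nm. Reporter activity is fold change over agonist-alone wells, and a well counted as cytotoxic when its IncuCyte confluency was below 70% of agonist controls in both mask sets.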

[2] = system: RAW-Dual; assay: NF-kB SEAP reporter activity, fold change vs agonist alone; cytotoxicity flag (confluency mask): not cytotoxic; higher = enhanced NF-kB activity
Summary of the method: as §1

[3] = agonist: ODN 1826 (TLR9) 0.5 ug/mL
[4] = agonist: Pam2CSK4 (TLR2/6) 0.1 ug/mL
[5] = agonist: Pam3CSK4 (TLR2/1) 0.1 ug/mL

Row | Compound | NF-kB SEAP reporter activity ([1]; agonist: Imiquimod (TLR7) […]) | NF-kB SEAP reporter activity ([1]; agonist: MPLA (TLR4) […]) | NF-kB SEAP reporter activity ([2]; agonist: LPS (TLR4) 0.1 ug/mL) | NF-kB SEAP reporter activity [2, 3] | NF-kB SEAP reporter activity [2, 4] | NF-kB SEAP reporter activity [2, 5]
1 | CC(C)c1c(-c2ccccc2)[nH]c2c(C#N)cnn2c1=O.Cl | 0.757 | 0.99 |  |  |  | 
2 | CC(C)c1c(-c2ccccc2)[nH]c2c(C#N)cnn2c1=O.Cl (library stock concentration (final ~1000-fold dilution): 10 mM) |  |  | 0.8 | 0.816 | 0.507 | 0.52
3 | CN1CCN(C(c2ccccc2)c2ccccc2)CC1.Cl.Cl | 0.9 | 0.897 |  |  |  | 
4 | CN1CCN(C(c2ccccc2)c2ccccc2)CC1.Cl.Cl (library stock concentration (final ~1000-fold dilution): 10 mM) |  |  | 1.15 | 0.595 | 1.04 | 1.02
5 | O.S=c1nc[nH]c2nc[nH]c12 (library stock concentration (final ~1000-fold dilution): 10 mM) |  |  | 1.05 | 0.808 | 0.594 | 0.684
6 | O.S=c1nc[nH]c2nc[nH]c12 | 0.752 | 0.963 |  |  |  | 
7 | COc1ccc(-c2oc3c(CC=C(C)C)c(OC4OC(CO)C(O)C(O)C4O)cc(O)c3c(=O)c2OC2OC(C)C(O)C(O)C2O)cc1 (stereo not drawn) (library stock concentration (final ~1000-fold dilution): 10 mM) |  |  | 1.57 | 0.992 | 1.14 | 1.28
8 | COc1ccc(-c2oc3c(CC=C(C)C)c(OC4OC(CO)C(O)C(O)C4O)cc(O)c3c(=O)c2OC2OC(C)C(O)C(O)C2O)cc1 (stereo not drawn) | 0.89 | 1.13 |  |  |  | 
9 | C=C1CCCC2(C)C=C3OC(=O)C(C)=C3CC12 (stereo not drawn) | 0.726 | 1.14 |  |  |  | 
10 | C=C1CCCC2(C)C=C3OC(=O)C(C)=C3CC12 (stereo not drawn) (library stock concentration (final ~1000-fold dilution): 10 mM) |  |  | 1 | 1.06 | 1.52 | 1.49
11 | O=c1cc(-c2ccc(O)c(O)c2O)oc2ccccc12 (library stock concentration (final ~1000-fold dilution): 10 mM) |  |  | 1.08 | 0.88 | 0.927 | 0.532
12 | O=c1cc(-c2ccc(O)c(O)c2O)oc2ccccc12 | 0.689 | 1.05 |  |  |  | 
13 | CCOC(=O)C(CCc1ccccc1)NC(C)C(=O)N1C(C(=O)O)CC2CCCCC21 (stereo not drawn) (library stock concentration (final ~1000-fold dilution): 10 mM) |  |  | 1.25 | 1 | 1.01 | 0.933
14 | CCOC(=O)C(CCc1ccccc1)NC(C)C(=O)N1C(C(=O)O)CC2CCCCC21 (stereo not drawn) | 0.911 | 1.04 |  |  |  | 
15 | CCCCCCCCCCCCCCCC(=O)OC1C(SC)OC(C(NC(=O)C2CC(CCC)CN2C)C(C)Cl)C(O)C1O.Cl (stereo not drawn) | 1.2 | 0.983 |  |  |  | 
16 | CCCCCCCCCCCCCCCC(=O)OC1C(SC)OC(C(NC(=O)C2CC(CCC)CN2C)C(C)Cl)C(O)C1O.Cl (stereo not drawn) (library stock concentration (final ~1000-fold dilution): 10 mM) |  |  | 0.968 | 1.08 | 0.877 | 0.713
17 | Cc1n[nH]c2ncc(C(=O)N3CCCC3c3ccc(Cl)cc3)cc12 (stereo not drawn) (library stock concentration (final ~1000-fold dilution): 10 mM) |  |  | 2.51 | 2.07 | 1.61 | 2.59
18 | Cc1n[nH]c2ncc(C(=O)N3CCCC3c3ccc(Cl)cc3)cc12 (stereo not drawn) | 1.44 | 1.77 |  |  |  | 
19 | COC(=O)NC(C(=O)N1CCCC1c1ncc(-c2ccc(-c3ccc(-c4cnc(C5CCCN5C(=O)C(NC(=O)OC)C(C)C)[nH]4)cc3)cc2)[nH]1)C(C)C (stereo not drawn) | 1.24 | 1.31 |  |  |  | 
20 | COC(=O)NC(C(=O)N1CCCC1c1ncc(-c2ccc(-c3ccc(-c4cnc(C5CCCN5C(=O)C(NC(=O)OC)C(C)C)[nH]4)cc3)cc2)[nH]1)C(C)C (stereo not drawn) (library stock concentration (final ~1000-fold dilution): 10 mM) |  |  | 1.88 | 0.935 | 0.867 | 0.8
21 | Cn1ncc(Cl)c1-c1cc(C(=O)NC(CN)Cc2cccc(F)c2)sc1Cl (stereo not drawn) | 1.39 | 1.77 |  |  |  | 
22 | Cn1ncc(Cl)c1-c1cc(C(=O)NC(CN)Cc2cccc(F)c2)sc1Cl (stereo not drawn) (library stock concentration (final ~1000-fold dilution): 10 mM) |  |  | 1.53 | 1.27 | 1 | 1.15
23 | CCCC(NC(=O)C1C2CCCC2CN1C(=O)C(NC(=O)C(NC(=O)c1cnccn1)C1CCCCC1)C(C)(C)C)C(=O)C(=O)NC1CC1 (stereo not drawn) (library stock concentration (final ~1000-fold dilution): 10 mM) |  |  | 1.3 | 0.887 | 0.68 | 0.601
24 | CCCC(NC(=O)C1C2CCCC2CN1C(=O)C(NC(=O)C(NC(=O)c1cnccn1)C1CCCCC1)C(C)(C)C)C(=O)C(=O)NC1CC1 (stereo not drawn) | 0.65 | 1.02 |  |  |  | 
25 | Nc1nc(F)nc2c1ncn2C1OC(CO)C(O)C1O (stereo not drawn) (library stock concentration (final ~1000-fold dilution): 10 mM) |  |  | 1.1 | 1.03 | 1.06 | 1.22
26 | Nc1nc(F)nc2c1ncn2C1OC(CO)C(O)C1O (stereo not drawn) | 0.92 | 0.844 |  |  |  | 
